# Bioassay records from PubChem BioAssay.
# An excerpt weighted towards active compounds, which were near 1.6% of everything screened.
# IkB sig inh = IkB pathway inhibition in ABC-DLBCL cells. actives 0.04% (n = 110,000). ABC-DLBCL IkBa-CBG/CBR dual luciferase ratio, 4 h; response scale: scaled: untreated 0%, proteasome inhibitor 100%. Potency, µM (highest dose often 57.1 µM), for inactives: at the top dose IkBa stabilization activation; active = well fitted curve in the direction sought with a large enough effect in the signal ratio, not every such curve was filed as active; inconclusive = small, poorly fitted or top-dose-only effect, or a change in a side signal; the % refers to the signal ratio;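 note: the direction sought is a rising ratio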
#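 Curves were fitted separately to fusion (green), unfused (red) and ratio luminescence, then classed by r2, magnitude and activity. Cells: OCI-Ly3, 4 h compound plus doxycycline at 37C; 10 uM MG-132 defined full response.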
# Imprint erasure = inducers of genomic imprint erasure in mouse ES cells | mouse ES Peg3-LacZ reporter, beta-gal luminescence, 40 h | Potency, µM (top dose mostly 60.7 µM), for inactives: at the highest dose activity change, positive = activation, usual class: activators | actives 0.02% (n = 110,000) | AID 1948
#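 Gelatin-coated wells received 300 freshly trypsinized female ES cells with a Peg3LacZ-Neo reporter on the maternal allele, then incubated 40 hours at 37C. BetaGlo was added for 5 minutes at room temperature before a single luminescence read.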
# p53ts 32C tox = p53ts cell cytotoxicity, permissive temperature; Potency, µM (highest dose often 46.1 µM), inactives show at the top dose activity change, negative = cytotoxicity, most hits filed as cytotoxic; H1299-p53A138V at 32C, ATP luminescence viability, 24 h; actives 0.93% (n = 130,000);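 note: 0% = DMSO and -100% = full killing by reference compound; nearly all actives have a fitted effect of over 55% in size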
#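 Cells: H1299 p53ts (A138V), 600/well, pre-incubated 16–30 h at 37C. Cpd up to 46 uM, 24 h, 32C. Readout: ATPlite luminescence, 20 min RT. Normalization: DMSO vs tamoxifen 100 uM. AC50 by Hill equation.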
# p53ts 39C kill = p53ts cell cytotoxicity, nonpermissive temperature; actives 1.5% (n = 130,000); H1299-p53A138V viability at 39C, ATP luminescence, 24 h; Potency, µM (highest dose often 46.1 µM), without a hit: at the highest dose activity change, negative = cell killing, most hits filed as cytotoxic; note: % is set by controls: 0 for no effect and ±100 for the full control effect; nearly all actives have a fitted effect of over 55% in size
# Starred values were filed as active, the others as inactive; ? = inconclusive; . = no result shown; [ ] = remark or other dose. Unless noted, calls come from the whole dose curve; as a rule, active = well fitted curve in the direction sought with a large enough effect; inconclusive = small, poorly fitted or top-dose-only effect, or another doubt; inactive = no such curve, though single readings can be large; an effect the other way counts as inactive or inconclusive. Potency is the fitted concentration of half-maximal effect.
SMILES,IkB sig inh,Imprint erasure,p53ts 32C tox,p53ts 39C kill
O=c1c(-c2cccs2)nc2cnc(N3CCNCC3)nc2n1-c1ccccc1,0.2%[11.4 µM],.,-22.2%,-17.5%
Cc1ccc(-c2noc(CN(C3CCCCC3)S(=O)(=O)c3ccc(Cl)cc3)n2)cc1,?,-10.6%[10.9 µM],8.7%,-6.8%
Cc1cc(C)nc(SC2=CS(=O)(=O)c3ccccc32)n1,?,-26.8%,-29.6%,?
Cc1ccc(-n2ncc3c(N4CCCCC4)ncnc32)cc1,?,-73.9%[10.9 µM],1.58µM*,1.58µM*
Cc1cc(C2=NNC(=NC3CC3)SC2)c(C)n1Cc1ccco1,.,.,.,12.6µM*
COc1ccc(-c2cc(C(=O)NCc3cccs3)no2)cc1OC,3.2%,-10.2%,2.5%,-6.6%
Cc1ccc(-c2nnc(SCC(=O)NCc3ccccc3)o2)cc1,0.0%,-6.6%[10.9 µM],6.8%,-10.5%
CCOc1ccc(CN2CCc3nc(Nc4ccc5c(c4)OCCO5)ncc3C2)cc1,?,-7.2%[10.9 µM],-16.1%,-24.0%
Cc1cccc(-n2ncc3c(N4CCCC4)ncnc32)c1,-1.0%,-22.7%,3.16µM*,5.01µM*
CC(=O)c1ccc(NC(=O)Cn2cc(S(=O)(=O)Cc3ccccc3Cl)c3ccccc32)cc1,.,.,-7.4%,.
COc1ccc(-c2noc(-c3ccccc3-c3ccccc3)n2)cc1OC,1.9%,-15.7%,9.9%,-0.7%
Cc1ccc(CNC(=O)C(C)n2nc(C)c3sc4ccccc4c3c2=O)cc1 (stereo not drawn),?,-27.3%[10.9 µM],?,?
CCOc1ncccc1C(=O)OCC(=O)c1cc(C)n(Cc2ccco2)c1C,?,-48.9%,12.6µM*,-18.0%
Cc1cnc(NC(=O)COc2ccccc2Cl)s1,0.3%,-82.8%,3.98µM*,5.01µM*
COc1ccc(-c2nc(CCNC(=O)c3ccccc3)cs2)cc1OC,-0.2%,-13.8%[10.9 µM],-1.2%,-20.6%
O=C(c1cc(-c2ccc(Cl)cc2)on1)N1CCOCC1,?,-66.0%,10µM*,12.6µM*
O=C(c1cc(-c2ccc(Cl)c(Cl)c2)on1)N1CCCC1,10.4%,-8.5%,-3.8%,4.2%
O=C(Oc1ccc(Cl)cc1)c1cc(-c2ccc3c(c2)OCCO3)on1,1.0%,-12.9%[10.9 µM],-14.9%,?
CCOc1ccc(-n2nc3ccc(NC(=O)c4ccc(-c5cccc(Cl)c5)o4)cc3n2)cc1,?,-35.0%[10.9 µM],?,7.94µM*
Cn1c(=O)c(=O)n(C)c2cc(S(=O)(=O)N3CCCC3C(=O)Nc3cccc(F)c3)ccc21 (stereo not drawn),?,-1.2%[10.9 µM],1.3%,-15.3%
O=c1cc(-c2ccccc2)oc2c1ccc1ccccc12,-0.5%[11.4 µM],-14.0%,-7.4%,31.6µM*
Cc1nc(CSc2nnc(C)s2)cs1,-1.8%,-16.2%,22.5%,-1.7%
O=C(Nc1ccc(OC(F)(F)F)cc1)c1cc2ccccn2n1,-4.3%,-20.7%[10.9 µM],?,?
O=C(c1ccc(Br)o1)N1CCN(c2ccc3nnc(-c4ccccc4)n3n2)CC1,?,-39.4%,12.6µM*,-5.1%
COc1ccc(OC(=O)c2cc(-c3ccc4c(c3)OCCO4)on2)cc1,0.6%,-21.1%[10.9 µM],12.6µM*,12.6µM*
SMILES,IkB sig inh,Imprint erasure,p53ts 32C tox,p53ts 39C kill
CN(C)c1ncc2nc(CCc3ccccc3)c(=O)n(CCC#N)c2n1,-2.7%[11.4 µM],?,3.0%,-9.1%
CCCn1c2ccccc2c2cnn(CC(=O)NCC3CCN(Cc4ccccc4C)CC3)c(=O)c21,.,.,2.3%,.
O=S(=O)(Nc1cccc(-c2ccc(N3CCCC3)nn2)c1)c1ccc(F)cc1F,0.9%,-10.6%[10.9 µM],-17.5%,38.0%
CC(C)CC1NC(=O)C(CCCN)NC(=O)C(C(C)C)NC(=O)C2CCCN2C(=O)C(Cc2ccccc2)NC(=O)C(CC(C)C)NC(=O)C(CCCN)NC(=O)C(C(C)C)NC(=O)C2CCCN2C(=O)C(Cc2ccccc2)NC1=O (stereo not drawn),.,-29.6%,-9.8%,5.01µM*
Cc1ccc(-c2cc3c(nn2)-c2ccccc2C3=O)cc1,?,-94.6%,0.501µM*,0.398µM*
Cc1ccc(Cl)cc1N1CCN(CCCNC(=O)c2nnc(Cc3cccc(Cl)c3)o2)CC1,?,-14.5%[10.9 µM],-4.5%,12.6µM*
O=C(CSc1cccc2cccnc12)N1CCCC1,3.98µM*,-36.4%,2.5%,-13.9%
O=C1CC(c2ccccc2)Cc2nc(NCc3ccco3)ncc21 (stereo not drawn),7.7%,-62.4%,6.31µM*,7.94µM*
O=C(NCc1ccccc1)c1nc(S(=O)(=O)Cc2ccc(F)cc2)ncc1Cl,?,-24.9%[10.9 µM],15.8µM*,5.01µM*
N#Cc1ccc(OC(=O)c2cc(-c3ccc4c(c3)OCCO4)on2)cc1,2.6%,-8.8%[10.9 µM],?,12.6µM*
O=C(Nc1ccc(C(F)(F)F)cc1)c1cc(S(=O)(=O)NC2CCCCC2)ccc1F,?,-14.5%[10.9 µM],21.9%,10µM*
O=C(CC1(O)C(=O)N(Cc2ccccc2)c2ccc(Br)cc21)c1ccccc1 (stereo not drawn),?,-3.6%[10.9 µM],?,15.8µM*
COc1ccc2nc(Nc3nc(C)c(CCC(C)C)c(=O)[nH]3)nc(C)c2c1,6.1%,-9.1%,17.9%,12.5%
Cc1cc(C)c2sc(N3CCN(C(=O)C4CC4)CC3)nc2c1,-5.0%,-13.7%[10.9 µM],?,7.94µM*
COc1ccc(CNc2nc(-c3ccc(N(C)C)cc3)nc3ccccc23)c(OC)c1,5.6%[11.4 µM],-33.3%,12.6µM*,15.8µM*
CCOC(=O)C1=C(CN2CCN(c3ccccc3F)CC2)NC(=O)NC1c1ccc(Cl)cc1 (stereo not drawn),?,-15.4%[10.9 µM],7.8%,-13.3%
COc1ccc2nc(NC(=O)c3nc(S(=O)(=O)Cc4ccc(C)cc4)ncc3Cl)sc2c1,?,-17.9%[10.9 µM],?,6.31µM*
O=c1c(CCc2ccccc2)nc2cnc(N3CCNCC3)nc2n1CCc1ccccc1,-1.9%[11.4 µM],.,12.6µM*,10µM*
O=C1c2ccccc2C(=O)C1c1ccnc2ccccc12,.,.,?,5.62µM*
CCc1ccc(OCC(=O)Nc2ccc3c(c2)c2ccccc2n3CC)cc1,-3.3%,-6.5%[10.9 µM],?,?
Cc1ccc(CNC(=O)c2ccc(Cn3c(=O)c4ccccc4n(CC(=O)Nc4c(C)cc(C)cc4C)c3=O)cc2)cc1,19.0%,-36.0%[10.9 µM],15.8µM*,-29.2%
Cc1cccc(Cn2nnc3c(=O)[nH]c(C4CCCN(C(=O)c5ccc(C(C)(C)C)cc5)C4)nc32)c1 (stereo not drawn),-0.6%,-6.8%[10.9 µM],?,25.1µM*
CCc1ccc(CNC(=O)c2ccc(NC(=O)N3CC(C)Sc4ccccc43)cc2)cc1 (stereo not drawn),?,-8.2%[10.9 µM],0.7%,-22.0%
CCOc1ccc(C2C(=O)N(C3CCCCCC3)CC(=O)N2CCC2=CCCCC2)cc1OC (stereo not drawn),2.2%,7.2%[10.9 µM],11.9%,-17.8%
COCc1cc(CN2CCCC2)c(O)c2ncccc12,0.1%,-23.0%,3.9%,?
SMILES,IkB sig inh,Imprint erasure,p53ts 32C tox,p53ts 39C kill
CCCCCCCCCCCCC(=O)N1CCCC[C@H]1CNC(=O)[C@@H](N)CCCCN,0.0%,-35.4%,-6.8%,31.6µM*
CCN1CCN(c2cc(C)c3cc(NC(=O)c4cnccn4)ccc3n2)CC1,-1.3%,4.1%,-0.8%,3.8%
COc1ccc(C(=O)Nc2ccc3oc(-c4cc(Cl)ccc4Cl)nc3c2)cc1Br,?,-7.5%[10.9 µM],?,10µM*
O=C(c1ccccc1Cl)N1CCCC(c2nc3c(nnn3Cc3ccc(F)cc3F)c(=O)[nH]2)C1 (stereo not drawn),2.0%,?,10.0%,-6.9%
O=C(Nc1ccc(NC(=O)C2CCCCC2)cn1)c1ccco1,0.1%,-65.0%,3.98µM*,5.01µM*
CC(=O)c1cccc(NC(=O)c2nc(-c3ccccc3)n(-c3cccc(Cl)c3)n2)c1,1.8%,-8.6%[10.9 µM],-13.4%,-20.6%
O=c1cc(C(F)(F)F)oc2c1ccc1ccccc12,.,.,-5.1%,-1.3%
